Reference: PubChem BioAssay (NCATS)
“And” between values parts separate entries of the source, which are not always exact repeats. Equal entries are not always repeated. Results filed as inconclusive are left out. The source made the active and inactive calls. Unless noted, calls follow the shape of the dose curve; as a rule, active = well fitted curve in the direction sought with a large enough effect; inconclusive = small, poorly fitted or top-dose-only effect, or another doubt; inactive = no such curve, though single readings can be large; an effect the other way counts as inactive or inconclusive.

Tests used:
[1] = Cell Viability - N2a (AID 540); conditions: N2a mouse neuroblastoma cell viability; activity change, negative = cytotoxicity: at 92.2 µM (top of the series); also: nearly all actives have a fitted effect of over 45% in size; also: potency is read from the fitted curve at half-maximal effect;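 as to activity change, negative = cytotoxicity: plate controls were DMSO alone for no effect and tamoxifen control for full effect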
In short: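 CellTiter-Glo ATP luminescence, read 20 min after reagent at room temperature, reported viability following 40 h compound treatment at 37 °C. N2a mouse neuroblastoma cells seeded 1500/well; Hill equation gave AC50.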

[2] = Cell Viability - H-4-II-E (AID 543); also: nearly all actives have a fitted effect of over 35% in size; also: potency is read from the fitted curve at half-maximal effect
In short: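 CellTiter-Glo luminescence (intracellular ATP) measured after 40 h compound exposure at 37 °C in H-4-II-E rat hepatoma cells seeded at 1500/well. Values are AC50s fitted with the standard Hill equation.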

[3] = Cell Viability - Renal Proximal Tubule (AID 545); conditions: renal proximal tubule cells viability, primary cells of rat origin; activity change, negative = cytotoxicity: at 91.7 µM (top of the series); also: nearly all actives have a fitted effect of over 40% in size; also: potency is read from the fitted curve at half-maximal effect;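 as to activity change, negative = cytotoxicity: 0% = DMSO only and -100% = 100 µM tamoxifen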
In short: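 Primary rat renal proximal tubule cells (1000/well) were treated with compounds for 40 hr at 37 °C in complete medium. Intracellular ATP was measured by CellTiter-Glo luminescence, and AC50 values came from Hill-equation fits of concentration-response data.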

[4] = MultiTox-Fluor Cytotoxicity Assay - LYMP1-001 - Live Cells (AID 947); also: potency is read from the fitted curve at half-maximal effect;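 as to activity change, negative = cytotoxicity: 0% = DMSO only and full inhibition = tetraoctylammonium bromide control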
[5] = Cell Viability - LYMP2-010 (AID 981); also: nearly all actives have a fitted effect of over 55% in size; also: potency is read from the fitted curve at half-maximal effect
In short: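 CellTiter-Glo ATP luminescence measured cytotoxicity after 24 h compound exposure at 37 C. LYMP2-010 cells were seeded at 2500/well, with tetraoctylammonium bromide as control; concentration-response curves gave AC50 values by the Hill equation.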

[6] = molecular target: Thyroid hormone receptor beta (Homo sapiens) (UniProt P10828); test: qHTS assay for small molecule antagonists of thyroid hormone receptor beta signaling (AID 588547; active = well fitted inhibition curve with a large enough effect in the signal ratio, with a control signal flat, not every such curve was filed as active; the % refers to the signal ratio;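 also: cells stimulated with 0.4 nM T3 agonist during compound exposure; % is scaled to controls: 0 for no effect and ±100 for the full control effect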); conditions: TR-UAS-bla HEK293, beta-lactamase ratio, antagonist mode, 18 h
Thyroid hormone receptor beta (Homo sapiens), sequence (P10828 whole entry, looked up): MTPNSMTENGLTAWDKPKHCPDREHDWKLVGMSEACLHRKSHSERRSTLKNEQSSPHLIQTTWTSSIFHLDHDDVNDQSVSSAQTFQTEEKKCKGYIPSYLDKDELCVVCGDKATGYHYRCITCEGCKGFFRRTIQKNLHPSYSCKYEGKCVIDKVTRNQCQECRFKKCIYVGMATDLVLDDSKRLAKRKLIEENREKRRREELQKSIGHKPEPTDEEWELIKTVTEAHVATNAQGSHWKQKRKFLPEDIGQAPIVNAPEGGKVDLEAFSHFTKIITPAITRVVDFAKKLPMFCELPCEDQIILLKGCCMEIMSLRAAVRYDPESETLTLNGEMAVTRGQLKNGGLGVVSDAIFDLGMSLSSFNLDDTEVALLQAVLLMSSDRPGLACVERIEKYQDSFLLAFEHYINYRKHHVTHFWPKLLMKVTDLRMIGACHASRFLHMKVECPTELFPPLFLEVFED
In short: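 TR-UAS-bla GripTite HEK293 cells in 2% charcoal/dextran FBS medium; compounds 0.59 nM to 92 uM with T3 at 0.4nM final, 18 h at 37 C. Beta-lactamase read by CCF4 fluorescence (460/530 nm); Hill fits gave IC50 and efficacy.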

[7] = qHTS assay for small molecule disruptors of the mitochondrial membrane potential - 1 hr assay (AID 651754; calls by dose curve; also: nearly all actives have a fitted effect of over 35% in size; also: potency is read from the fitted curve at half-maximal effect)
In short: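 Mitochondrial potential in living HepG2 cells after 1 hr compound treatment at 37C was read with Mito-MPS dye added for a further 30 min. Red aggregate and green monomer fluorescence were measured; loss of potential leaves dye as cytoplasmic monomers.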

[8] = qHTS assay for small molecule disruptors of the mitochondrial membrane potential - 5 hr assay (AID 651755; calls by dose curve; also: nearly all actives have a fitted effect of over 40% in size; also: potency is read from the fitted curve at half-maximal effect)
In short: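 Read-out: ratiometric Mito-MPS fluorescence, green monomer (ex 490/em 535) vs red mitochondrial aggregate (ex 540/em 590). HepG2 cells treated 5 hr at 37C before 30 min dye loading.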

[9] = molecular target: Nuclear receptor subfamily 1 group I member 2 (Rattus norvegicus) (UniProt Q9R1A7); test: qHTS assay for small molecule activators of the rat pregnane X receptor (rPXR) signaling pathway (AID 651751; call rule not given here; also: 0% is about no effect); conditions: rPXR reporter cells, luciferase (One-Glo), 24 h
Nuclear receptor subfamily 1 group I member 2 (Rattus norvegicus), sequence (Q9R1A7 whole entry, looked up): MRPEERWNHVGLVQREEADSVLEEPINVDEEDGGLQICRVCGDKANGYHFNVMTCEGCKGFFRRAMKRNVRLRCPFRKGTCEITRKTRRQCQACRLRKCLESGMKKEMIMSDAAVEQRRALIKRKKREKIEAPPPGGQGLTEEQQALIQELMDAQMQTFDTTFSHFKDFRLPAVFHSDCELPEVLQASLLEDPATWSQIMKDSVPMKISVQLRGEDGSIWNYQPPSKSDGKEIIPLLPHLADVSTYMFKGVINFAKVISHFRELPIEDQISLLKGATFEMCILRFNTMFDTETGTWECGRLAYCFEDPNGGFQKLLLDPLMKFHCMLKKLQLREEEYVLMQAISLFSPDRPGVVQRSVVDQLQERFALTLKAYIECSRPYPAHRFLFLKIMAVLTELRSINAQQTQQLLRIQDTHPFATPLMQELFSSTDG

[10] = Cell Viability - SK-N-SH (AID 435; calls by dose curve; also: potency is read from the fitted curve at half-maximal effect); conditions: SK-N-SH neuroblastoma cell viability qHTS
In short: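 SK-N-SH human neuroblastoma cells (1500/well) were exposed to compounds in complete medium for 40 h at 37 °C, and intracellular ATP was then measured by CellTiter-Glo luminescence. AC50 was taken from Hill fits, normalized to DMSO and 100 uM tamoxifen.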

[11] = Cell Viability - LYMP2-001 (AID 921); also: nearly all actives have a fitted effect of over 70% in size; also: potency is read from the fitted curve at half-maximal effect
In short: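 Human lymphoblastoid cells (Coriell), 2500 per well, were preincubated 5 hr at 37 C, then exposed to compounds in complete medium for 24 hr at 37 C. Cellular ATP was read by CellTiter-Glo luminescence; AC50 from Hill fits of concentration-response data.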

[12] = MultiTox-Fluor Cytotoxicity Assay - LYMP1-002 - Dead Cells (AID 960); also: nearly all actives have a fitted effect of over 60% in size; also: potency is read from the fitted curve at half-maximal effect
In short: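 Dead-cell fluorescence (Ex/Em 485/520) after 16 h compound exposure at 37 C of LYMP1-002 lymphoblastoid cells in complete medium; AC50 by Hill equation, with data scaled between DMSO and 15 uM tetraoctylammonium bromide.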

[13] = Cell Viability - LYMP2-005 (AID 967); also: potency is read from the fitted curve at half-maximal effect
In short: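 CellTiter-Glo luminescence (cellular ATP) read-out; LYMP2-005 lymphoblastoid cells, 2500/well, 5 h pre-incubation, then 24 h compound exposure at 37 C in complete medium. Tetraoctylammonium bromide positive control; AC50 by standard Hill fit.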

[14] = Cell Viability - LYMP2-009 (AID 968); also: nearly all actives have a fitted effect of over 55% in size; also: potency is read from the fitted curve at half-maximal effect
[15] = Cell Viability - LYMP2-015 (AID 971); also: nearly all actives have a fitted effect of over 55% in size; also: potency is read from the fitted curve at half-maximal effect
In short: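 Cytotoxicity readout: decrease in intracellular ATP (CellTiter-Glo luminescence) in 2500 LYMP2-015 lymphoblastoid cells/well after 24 h compound exposure at 37 C. Concentration-response data fitted with the standard Hill equation to give AC50.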

[16] = Cell Viability - LYMP2-017 (AID 972); also: nearly all actives have a fitted effect of over 55% in size; also: potency is read from the fitted curve at half-maximal effect; as to activity change, negative = cytotoxicity: % is scaled to controls: 0 for no effect and ±100 for the full control effect
In short: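 CellTiter-Glo luminescence (cellular ATP, 30 min RT) measured cytotoxicity after 24 hr compound treatment at 37 C. Cells were a human lymphoblastoid line, LYMP2-017, plated at 2500/well and incubated 5 hr first; concentration-response fitted with Hill equation for AC50.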

[17] = Cell Viability - LYMP2-006 (AID 978); also: nearly all actives have a fitted effect of over 60% in size; also: potency is read from the fitted curve at half-maximal effect; as to activity change, negative = cytotoxicity: % is scaled to controls: 0 for no effect and ±100 for the full control effect
In short: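 Human lymphoblastoid cells, 2500 per well, were preincubated 5 hr at 37 C, then exposed to compounds for 24 hr at 37 C in complete medium. Viability was read as intracellular ATP by CellTiter-Glo luminescence; AC50 from Hill-equation fits of qHTS concentration-response data.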

[18] = qHTS assay for small molecule agonists of retinoid X receptor alpha signaling (AID 588544); conditions: HEK293T RXRa-UAS-bla, beta-lactamase reporter, 18 h; 530 nm emission
[19] = molecular target: Thyroid hormone receptor beta (Homo sapiens) (UniProt P10828); test: qHTS assay for small molecule agonists of thyroid hormone receptor beta signaling (AID 588545; calls by dose curve)
In short: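 Agonist activity was read as beta-lactamase CCF4 fluorescence (405 ex, 460/530 em), scaled between DMSO (0%) and 10 nM T3 (100%), then Hill-fitted for EC50 and efficacy. HEK 293 TR-UAS-bla cells in 2% charcoal/dextran FBS medium were exposed 18 h at 37 C.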

[20] = qHTS assay for small molecule agonists of the antioxidant response element (ARE) signaling pathway measured by Nrf2-dependant transcriptional activity (AID 720636; active = well fitted curve in the direction sought with a large enough effect in the repeat runs; an effect the other way counts as inactive or inconclusive; also: potency is read from the fitted curve at half-maximal effect)
In short: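 Quantitative HTS format in HepG2 cells stably expressing an ARE-luciferase reporter; 16 hr compound treatment at 37 C, luciferase signal detected with ONE-Glo.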

O=C(OCC1CO1)C1CCCCC1C(=O)OCC1CO1 (centres undefined)
active: Potency [2] 50.1 µM | Potency [5] 50.1 µM
inactive: activity change, negative = cytotoxicity [1] 2.77% | Potency [3] | Potency [4] | activity change % (negative = inhibition) [6] -2.36% | Potency [7] | Potency [8] | max response [9] 1.33%

Brc1cc(Oc2cc(Br)c(Br)c(Br)c2Br)c(Br)c(Br)c1Br
inactive: Potency [10] > 92 µM | activity change, negative = cytotoxicity [1] -25% | Potency [2] | Potency [3] | Potency [11] | Potency [4] | Potency [12] | Potency [13] | Potency [14] | Potency [15] | Potency [16] | Potency [17] | Potency [5] | Potency [19] | activity change % (negative = inhibition) [6] 1.8% and 9.48% | Potency [7] | Potency [8] | Potency [20] | max response [9] 2.26% and 7.81%
21.6%: max response [18]

CCN(CC)c1ccc(N)cc1
inactive: Potency [12] | max response [9] 3.24%
active: activity change, negative = cytotoxicity [1] -118% | Potency [2] 79.4 µM | Potency [7] 29.8 µM | Potency [8] 29.8 µM

Clc1nc2ccccc2nc1Cl
inactive: Potency [10] > 92 µM | activity change, negative = cytotoxicity [1] -7.43% | Potency [2] | Potency [3] | Potency [12] | Potency [13] | Potency [17] | Potency [19] | activity change % (negative = inhibition) [6] -2.15% | Potency [7] | Potency [8]

Oc1cc2c(cc1O)[C@H]1c3ccc(O)c(O)c3OC[C@@]1(O)C2
inactive: Potency [12] | Potency [19] | activity change % (negative = inhibition) [6] -14.1% | Potency [7] | Potency [8] | max response [9] -8.86%
5.74%: max response [18]
active: activity change, negative = cytotoxicity [1] -91.8% | Potency [4] 50.1 µM | Potency [14] 39.8 µM | Potency [15] 25.1 µM | Potency [16] 31.6 µM | Potency [17] 39.8 µM | Potency [5] 39.8 µM

Cc1c(C(=O)O)c(O)cc2c1C(=O)c1c(O)c([C@H]3O[C@H](CO)[C@@H](O)[C@H](O)[C@H]3O)c(O)c(O)c1C2=O
inactive: Potency [4] | Potency [12] | Potency [19] | Potency [7] | Potency [8] | Potency [20] | max response [9] -9.27%
active: Potency [10] 38.2 µM | Potency [3] 31.6 µM
-6.4%: max response [18]

C=CC(=O)OCCCCCCOC(=O)C=C
3.42%: max response [18]
inactive: Potency [19] | activity change % (negative = inhibition) [6] -7.08% | Potency [7] | Potency [8] | Potency [20] | max response [9] -2.77% and -1.84%
active: Potency [10] 50.2 µM | activity change, negative = cytotoxicity [1] -110% | Potency [2] 39.8 µM | Potency [11] 31.6 µM | Potency [4] 39.8 µM | Potency [12] 31.6 µM | Potency [13] 39.8 µM | Potency [14] 39.8 µM | Potency [15] 39.8 µM | Potency [16] 39.8 µM | Potency [17] 50.1 µM | Potency [5] 39.8 µM

c1ccc(Nc2cccc3ccccc23)cc1
inactive: Potency [10] > 92 µM | Potency [2] | Potency [3] | Potency [11] | Potency [4] | Potency [13] | Potency [14] | Potency [15] | Potency [16] | Potency [17] | Potency [5] | Potency [19] | activity change % (negative = inhibition) [6] -18.5% and -42%
-7.08% and 4.25%: max response [18]

Oc1cc(Cl)cc(Cl)c1Cl
0.211%: max response [18]
active: Potency [1] 31.6 µM
inactive: Potency [2] | Potency [3] | Potency [11] | Potency [4] | Potency [12] | Potency [13] | Potency [15] | Potency [16] | Potency [17] | Potency [5] | Potency [19] | Potency [20] | max response [9] 0.309%

Nc1ccc(N)c(Cl)c1
15.5%: max response [18]
inactive: activity change, negative = cytotoxicity [1] 3.89% | Potency [2] | Potency [12] | Potency [13] | Potency [16] | Potency [17] | Potency [19] | activity change % (negative = inhibition) [6] -7.72% | max response [9] -1.32%
active: Potency [7] 7.5 µM | Potency [8] 10.6 µM

CC(=O)CC(=O)Nc1ccccc1
6.79% and 6.65%: max response [18]
inactive: Potency [10] > 92 µM | activity change, negative = cytotoxicity [1] -10.9% | Potency [2] | Potency [3] | Potency [11] | Potency [4] | Potency [12] | Potency [13] | Potency [14] | Potency [15] | Potency [16] | Potency [17] | Potency [19] | activity change % (negative = inhibition) [6] 8.7% and 11% | Potency [7] | Potency [8] | Potency [20] | max response [9] 8.9% and 1.01%

CN(C)c1ccc(C(=N)c2ccc(N(C)C)cc2)cc1
active: Potency [1] 31.6 µM | Potency [2] 12.6 µM | Potency [11] 31.6 µM | Potency [12] 15.8 µM
inactive: Potency [13] | Potency [19] | activity change % (negative = inhibition) [6] -25.2%

O=[N+]([O-])c1cc(Cl)c(Cl)c(Cl)c1Cl
inactive: activity change, negative = cytotoxicity [1] -28% | Potency [3] | Potency [11] | Potency [13] | Potency [19] | activity change % (negative = inhibition) [6] 1.99% | Potency [7] | Potency [8] | max response [9] 0.233%
active: Potency [12] 25.1 µM | Potency [20] 37.6 µM

NC(=O)Nc1nc2ccccc2[nH]1
-1.01%: max response [18]
inactive: Potency [10] > 92 µM | activity change, negative = cytotoxicity [1] -4.08% | Potency [2] | Potency [3] | Potency [11] | Potency [4] | Potency [13] | Potency [14] | Potency [15] | Potency [16] | Potency [17] | Potency [5] | activity change % (negative = inhibition) [6] -13.1% | Potency [7] | Potency [8] | Potency [20] | max response [9] -2.46%

O=Nc1ccc(Nc2ccccc2)cc1
active: Potency [10] 11.5 µM | activity change, negative = cytotoxicity [1] -115% | Potency [2] 31.6 µM
inactive: Potency [19] | Potency [7] | Potency [8]

CCCCC(CC)COP(=O)(OCC(CC)CCCC)OCC(CC)CCCC (centres undefined)
-2.54%: max response [18]
inactive: Potency [10] > 92 µM | Potency [2] | Potency [3] | Potency [11] | Potency [4] | Potency [13] | Potency [14] | Potency [15] | Potency [16] | Potency [17] | Potency [5] | Potency [19] | activity change % (negative = inhibition) [6] -23.6% | Potency [7] | Potency [8] | Potency [20] | max response [9] 1.51%
